# Screening data as filed in PubChem.
# Sampled rows, rich in hits. Any-hit rate of the full collection: about 2.3%.
# CHRM1 antagonist: blocks human M1 muscarinic receptor | CHO-K1 hM1, Fluo-8 calcium fluorescence, ACh EC80 antagonist | inhibition, % at 3 µM | 1.3% of 360,000 active;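 active means percent inhibition above its own plate's cutoff, namely the mean of that plate's compound wells plus 3 SD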;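 further: peak over basal fluorescence ratio during 140 s after agonist addition; 0% = ACh EC80 plus DMSO and 100% = DMSO alone without agonist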
# Target sequence (P11229 whole entry, looked up): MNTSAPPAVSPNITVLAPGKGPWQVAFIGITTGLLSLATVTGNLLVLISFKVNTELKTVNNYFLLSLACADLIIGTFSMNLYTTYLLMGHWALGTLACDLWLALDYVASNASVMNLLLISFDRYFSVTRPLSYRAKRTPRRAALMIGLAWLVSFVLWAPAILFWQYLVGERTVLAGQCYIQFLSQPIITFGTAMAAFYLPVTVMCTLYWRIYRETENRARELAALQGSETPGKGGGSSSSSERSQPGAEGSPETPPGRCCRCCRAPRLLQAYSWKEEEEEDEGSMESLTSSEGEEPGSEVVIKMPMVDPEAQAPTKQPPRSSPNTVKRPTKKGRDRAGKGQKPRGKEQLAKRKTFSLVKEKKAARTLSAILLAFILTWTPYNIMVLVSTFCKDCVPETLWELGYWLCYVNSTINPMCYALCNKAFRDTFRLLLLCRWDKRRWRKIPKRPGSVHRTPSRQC
# CHO-K1 Ca antag: nonselective inhibitor or artifact in parental CHO-K1 cells. 0.6% of 360,000 active. inhibition, % at 3 µM. ATP-induced calcium, Fluo-8 fluorescence. AID 602250;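 active means inhibition above a per-plate cutoff, the plate's mean sample inhibition plus 3 SD, cut at about 24% in these data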;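 further: 0% = DMSO plus EC80 ATP and 100% = DMSO alone without ATP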
# M1 PAM: human CHRM1 positive allosteric modulation | CHO-K1 hM1, Fluo-8 calcium fluorescence, ACh EC20; 0% = ACh EC20, 100% = maximal ACh | activation, % at 3 µM | 0.088% of 360,000 active | AID 588819; in the data active means activation above about 19%, passing the limit was not always enough
# M1 ag: human M1 muscarinic receptor agonism. P11229. CHO-K1 hM1, Fluo-8 calcium fluorescence, agonist mode; 0% DMSO, 100% acetylcholine EC100. activation, % at 3 µM. 0.33% of 360,000 active. AID 588814;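 active means activation above the run's mean compound activation plus 3 SD, cut at about 16% in these data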;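 further: peak over basal fluorescence ratio within a 140 s kinetic read after compound addition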
# CHO-K1 Ca ag: nonselective activator or artifact in parental CHO-K1 cells. 0.48% of 360,000 active. Fluo-8 calcium fluorescence; scaled to maximal ATP response, vehicle zero. AID 602248. activation, % at 3 µM; in the data active means activation above about 15%;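 further: untransfected CHO-K1 host cells lacking M1 receptor as counterscreen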
# M1 PAM parental: nonselective activator or artifact in parental CHO-K1 calcium assay; ATP EC20, Fluo-8 calcium fluorescence; 0% at ATP EC20, 100% at ATP max; activation, % at 3 µM; 0.02% of 360,000 active; AID 602247;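 active means activation above the run cutoff, the mean activation of all test compounds plus 3 SD, cut at about 40% in these data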;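 further: peak over basal fluorescence ratio in a 140 s read after ATP addition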
# * = called active by the depositor; . = no result given.
SMILES,CHRM1 antagonist,CHO-K1 Ca antag,M1 PAM,M1 ag,CHO-K1 Ca ag,M1 PAM parental
CC(=O)c1c(C)[nH]c(C(=O)OCC(=O)Nc2nnc(-c3ccccc3)o2)c1C,-9,-16,10,-3,1,13
CCCCC(NC(=O)CCc1c(C)c2cc3c4c(oc3c(C)c2oc1=O)CCCC4)C(=O)O (centres undefined),-12,4,18,0,0,-17
COc1cc(C=C2C(=O)C=CC2=O)ccc1O,.,-46,.,.,3,43*
Cc1cc(C)nc(/N=C(\N)N2CCCCCC2)n1,30*,-2,-24,-12,0,10
COc1ccc(/C=N/n2cnnc2)cc1Br,-18,15,15,-1,0,-23
Cc1ccc(C(c2ccc(C)c(C)c2)C(O)C2OC(=O)C(O)C2O)cc1C (centres undefined),-14,-16,7,-3,1,20
Cc1ccc(CSC2=NCCN2C(=O)c2ccc(S(=O)(=O)N(C)C)cc2)cc1,-3,3,3,-4,1,6
CCOc1cc(OCC)cc(C(=O)N2CCC[C@H]2C(=O)N2CCC[C@H]2C(=O)N[C@H](C)c2ccccc2)c1,.,-3,.,.,0,10
C[C@@H]1CN([C@H](C)CO)S(=O)(=O)c2ccc(C#Cc3ccccc3F)cc2O[C@@H]1CN(C)C(=O)Cc1ccccc1,2,-1,-7,-5,1,15
OC1(c2cccc(C(F)(F)F)c2)CCN(c2ncnc3c2[nH]c2ccc(F)cc23)CC1,36*,22,-12,-1,5,-2
CCc1n[nH]c(=S)n1/N=C/c1cccc2ccccc12,-7,-4,4,-6,18*,5
Cc1ccc(C(=O)NCC(=O)OCC(=O)NC2CCS(=O)(=O)C2)cc1C (centres undefined),-8,13,8,-3,0,-10
CC1CC(C)CN(S(=O)(=O)c2ccc(NC(=O)[C@@H]3CCCN3C(=O)c3cccs3)cc2)C1 (some centres undefined),30*,-10,-22,-7,0,14
C=CCN1C(=O)CSc2ccc(C(=O)NCc3ccc(F)cc3)cc21,15,-17,-10,-3,5,10
C=CCc1ccc(OCCCCOc2ccc(C(=O)O)cc2)c(OC)c1,1,5,-5,-8,3,3
CN1CCC(N2CCN(C3CN(CCc4ccccc4)S(=O)(=O)C3)CC2)CC1 (centres undefined),-8,4,10,-6,1,15
CCN1CCc2c(sc(NC(=O)Cc3ccccc3)c2C(N)=O)C1,-7,-11,3,-9,1,26
Fc1ccc(-c2ccc3c(c2)C2CC3CCN2)cc1 (centres undefined),39*,-2,-30,-4,5,6
Cc1ccc(N2CCN(S(=O)(=O)c3c(C)noc3C)CC2C)cc1 (centres undefined),-5,-21,6,-4,1,8
CC1=C(c2ccccc2)C=NNCC1=O,-12,-13,8,-4,1,19
O=C(C[C@H]1C/C=C\CC[C@H](Cc2ccc(F)cc2)C(=O)O[C@@H](c2ccccc2)CNC1=O)N[C@H](CO)Cc1ccccc1,9,-17,3,36*,6,19
NS(=O)(=O)c1ccc(CCNC(=O)COC(=O)/C=C/c2ccc(Cl)cc2)cc1,6,-8,-3,-6,9,18
CC1=CC(C)(C)N=C(Nc2ccc(C)cc2)S1,58*,-20,-36,-10,1,7
CCN(CC)c1ccc(C(=C2C=CC(=[N+](CC)CC)C=C2)c2ccccc2)cc1,97*,75*,-34,26*,39*,-27
